Screens: PubChem BioAssay, National Center for Advancing Translational Sciences (NCATS)
Hits are enriched below; roughly 3.7% of the tested compounds scored in any of these assays.
FMDV antiviral: High Throughput Screening for Foot and Mouth Disease Virus Antivirals; AID 1159524, 2015; 410,000 compounds, 1.2% hits; Potency, µM (doses to about 57.9 µM), inactives show at the highest dose activity change, negative = inhibition, hits mostly inhibitors; FMDV antiviral cell-based qHTS; calls by dose curve; tested in HEK293T cells; note: read-out not given here; nearly all actives have a fitted effect of over 45% in size
TbPYK inhibitor: qHTS of Trypanosoma Brucei Inhibitors. TbPYK enzyme, Kinase-Glo Plus ATP luminescence, 45 min. Potency, µM (highest dose often 76.8 µM), inactives show at the highest dose activity, negative = inhibition, usual class: inhibitors. 410,000 compounds, 0.12% hits; note: nearly all actives have a fitted effect of over 50% in size
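Luminescent Kinase-Glo Plus end-point after 45 min room-temperature reaction of T. brucei pyruvate kinase started with 130 uM ADP (final). Buffer TEA 50 mM pH 7.2 with KCl, MgCl2, BSA, Tween-20; titration-based qHTS with fitted concentration-effect curves.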
Sm TGR inh: qHTS Assay for the Inhibitors of Schistosoma Mansoni Peroxiredoxins. Potency, µM (top dose mostly 114 µM), for the others: top-dose activity change, negative = inhibition, most hits filed as inhibitors. 360,000 compounds, 3% hits. purified TGR, DTNB reduction, TNB absorbance 405 nm. Schistosoma mansoni thioredoxin glutathione reductase (TGR), Q962Y6; note: nearly all actives have a fitted effect of over 60% in size
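TGR 20 nM + NADPH 100 uM (dispensed conc.), cpd preinc 15 min RT; start with NADPH (500 uM addition) then DTNB (15 mM addition). Kinetic TNB absorbance, 405 nm filter. Four-parameter Hill fit across titration.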
RE007 growth inh: qHTS Assay for Inhibitors of the HIV-1 protein Vpr; S. pombe RE007 Vpr strain, BacTiter-Glo ATP luminescence, 24 h; Potency, µM (top dose mostly 92.2 µM), for inactives: at the top dose activity change, negative = less growth, most hits filed as inhibitors; 360,000 compounds, 0.21% hits; active = well fitted falling curve with a large enough effect; inconclusive = small, poorly fitted or top-dose-only effect; inactive = no such curve, though single readings can be large or run the other way; note: nearly all actives have a fitted effect of over 50% in size
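Fission yeast strain RE007, carrying one chromosomally integrated HIV-1 vpr copy, was seeded at OD 0.01 in PMG+AL medium with 23 nL pinned compound. After 24 h at 30 °C and 99% humidity, viability was read by BacTiter-Glo luminescence.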
Starred values were filed as active, the others as inactive; ? = inconclusive; nt = no result given; [ ] = another dose, or the depositor's remark. Unless noted, calls come from the whole dose curve; as a rule, active = well fitted curve in the direction sought with a large enough effect; inconclusive = small, poorly fitted or top-dose-only effect, or another doubt; inactive = no such curve, though single readings can be large; an effect the other way counts as inactive or inconclusive. % is set by controls: 0 for no effect and ±100 for the full control effect; potency is the fitted concentration of half-maximal effect.

SMILES	FMDV antiviral	TbPYK inhibitor	Sm TGR inh	RE007 growth inh
CC(=O)/C(N=Nc1ccc2c(c1)OCCO2)=C(\C)O	1.3µM*	-14%	4%	1%
CCN1C(=O)/C(=C\c2ccco2)C(C(=O)OC)=C1C	-11%	-7%	-3%	-20%
O=C1CC(N2CCC(n3c(=O)[nH]c4ccccc43)CC2)C(=O)N1Cc1ccccc1 (configuration not stated)	-26%	-7%	-32%	-23%
O=C1CC(Nc2ccccc2)C(=O)N1c1ccc(N2CCOCC2)cc1 (configuration not stated)	21%	2%	-33%	17%
O=C(CSc1nnc(-c2cccnc2)n1Cc1ccco1)N1CCc2ccccc21	5%	-15%	45µM*	8%
N#CC1=C2SCN(Cc3ccco3)CN2C(=O)CC1c1ccccc1F (configuration not stated)	-10%	?	?	-21%
O=C(Nc1ccc(Oc2ccccc2)nc1)C1CCCCN1Cc1cccc(O)c1 (configuration not stated)	-7%	-8%	5%	-3%
Fc1cccc2sc(Nc3nnc(-c4ccco4)o3)nc12	-12%	-3%	40µM*	-25%
CN(Cc1cccc(-c2ccncc2)c1)C(=O)Oc1ccc([N+](=O)[O-])cc1	22µM*	3%	nt	-16%
COc1ccc(N2CSC3=C(C#N)C(c4cc(OC)c(OC)cc4OC)CC(=O)N3C2)c(OC)c1 (configuration not stated)	-24%	8.9µM*	6.3µM*	0%
Cc1ccc(C(=O)Nc2ccccc2[N+](=O)[O-])cc1S(=O)(=O)N1CCOCC1	-2%	-8%	9%	3%
COc1cc(CN2CCN(c3ccccc3F)CC2)cc(OC)c1O	-5%	-2%	14µM*	-6%
CCCCCCCCCCCCC/C=C\[C@@H](O)[C@@H](N)CO	-4%	nt	nt	nt
CC(=O)N(Cc1ccccc1)c1ncc2c(n1)c(=O)c(C#N)c1ccccn12	nt	3%	45µM*	0%
CC1CC2(O)c3no[n+]([O-])c3CCC2N1O (configuration not stated)	-3%	-1%	-16%	1%
C[C@@H]1O[C@@H](OC[C@H]2O[C@@H](Oc3c(-c4ccc(OCCO)c(OCCO)c4)oc4cc(OCCO)cc(O)c4c3=O)[C@H](O)[C@@H](O)[C@@H]2O)[C@H](O)[C@H](O)[C@H]1O	-3%	nt	nt	nt
O=C(O)c1ccc2nc(-c3cc4cccc(O)c4oc3=O)[nH]c2c1	?	20µM*	-27%	nt
CCOC(=O)c1c(-c2ccccc2)oc2ccc(OCc3ccccc3Br)cc12	-18%	2%	-10%	nt
COC(=O)c1scc(-c2ccc(C)cc2)c1S(=O)(=O)Nc1cc(OC)c(OC)c(OC)c1	-20%	0%	1%	nt
O=C(Nc1c(F)cc(F)cc1Br)c1ccco1	18%	-3%	45µM*	-1%
COc1ccc(N(C(=O)c2ccncc2)S(=O)(=O)c2cccs2)cc1	-6%	1%	25µM*	4%
CC(C)(C)OC(=O)c1c(N)n(Cc2ccco2)c2nc3ccccc3nc12	-22%	-7%	28µM*	2%
CSc1nc(NCCOCCO)c2sc3nc(-c4ccco4)c4c(c3c2n1)CCC4	40µM*	3%	3.2µM*	1%
Cc1c(C)n(C)c2ccc(C(=O)NCCc3ccc(Cl)cc3)cc12	-2%	-3%[15.4 µM]	-2%	nt
COc1cccc(/C=C/c2nc(C#N)c(NC3CCCCC3)o2)c1	23%	-4%	-12%	nt
SMILES	FMDV antiviral	TbPYK inhibitor	Sm TGR inh	RE007 growth inh
Cc1ccccc1NC(=O)C(=Cc1ccc(C(=O)O)cc1)C(=O)Nc1ccccc1C	5.6µM*	2%	-8%	28%
ClC[C@H]1CO1 (tested in a mixture with another compound)	nt	-9%	nt	nt
N#Cc1ccccc1NS(=O)(=O)c1ccc(N2CCCCS2(=O)=O)cc1	0%	-2%	0%	nt
CC(O)C(NS(=O)(=O)c1ccc(Cl)cc1)C(=O)OCC(=O)c1c[nH]c2ccccc12 (configuration not stated)	16µM*	8%	nt	-7%
CCc1cc(C(=O)NCCN2Cc3ccccc3OC(c3ccsc3)C2)n(C)n1 (configuration not stated)	-20%	nt	nt	nt
O=C(Nc1ccc(Br)cc1)c1ccc(F)c(S(=O)(=O)N2CCN(c3ccccn3)CC2)c1	?	4%	-5%	-14%
Cc1cc(-c2ccc(S(=O)(=O)Nc3cccc(Cl)c3C)cc2)on1	3%	-2%	3%	nt
Cc1ccc(CN(C)C(=O)c2ccc3c(c2)NC(=O)CS3)o1	1%	-20%	10µM*	3%
Cc1nc2cc(NC(=O)[C@@H]3C[C@@H](Sc4ccccn4)CN3Cc3ccc(F)cc3F)ccc2s1	-5%	nt	nt	nt
COc1ccc(NC(=S)NC(NC(=O)c2ccccc2Cl)C(Cl)(Cl)Cl)c([N+](=O)[O-])c1 (configuration not stated)	nt	7%	-3%	4%
C#CCN(C[C@@H]1[C@@H](OC(=O)NCc2ccco2)[C@@H](OC(=O)NCc2ccco2)Cn2c(=O)ccc(=O)n21)S(=O)(=O)c1ccc(C)cc1	6.3µM*	1%	nt	2%
Cn1cnc([N+](=O)[O-])c1S(=O)(=O)Oc1ccc(Cl)cc1	20µM*	-5%	nt	?
Cc1cc(C)n(CCc2nc(-c3ccco3)cs2)n1	1%	-13%	40µM*	-19%
COc1cc2c(cc1OC)C(c1ccc(Cl)cc1)=NCC2	-13%	-1%	0%	2%
CCOC(=O)N1CCN(CC(=O)Nc2c(C(=O)OC)[nH]c3cc(C)ccc23)CC1	?	-3%	0%	18%
COc1ccc(CN2CCCC(n3cc(C(=O)N4CCCCC4)nn3)C2)c(OC)c1 (configuration not stated)	-9%	nt	nt	nt
COCc1c(C(=O)N2CCN(C3CCCC3)CC2)cnn1-c1nccc(-c2cccs2)n1	2%	nt	nt	nt
COc1cc(OC)c(NC(=O)c2noc3c2CSc2ccccc2-3)cc1Cl	0%	6%	2.5µM*	nt
c1ccc2c(c1)[nH]c1c(N3CCSCC3)ncnc12	22µM*	-3%	7%	2%
Cc1ccc(C)c(/C=C/C(=O)c2ccccc(=O)c2O)c1	?	0%	13µM*	?
Cc1c(NC(=O)c2ccc(-c3cccc([N+](=O)[O-])c3)o2)cccc1-c1nc2cc(Cl)ccc2o1	48%	-4%	35µM*	nt
Cc1nc(SCC(=O)N2CCN(c3ccccc3)CC2)c2oc3ccccc3c2n1	25µM*	-4%	-1%	-1%
CCN(CCO)c1nc(SC)nc2c1sc1nc(-c3ccco3)c3c(c12)CCC3	?	-8%	3.5µM*	-21%
COc1cccc(-c2nnc(SCC(=O)N(C)c3ccccc3)o2)c1	-5%	-8%	7%	nt
CC1(C)C2CC[C@]1(C)[C@@H](O)C2	nt	2%	nt	nt
Cc1ccc(C)c(N(C)S(=O)(=O)c2ccc3[nH]cc(C(=O)NC4CCCC4)c(=O)c3c2)c1	-13%	4%	1%	nt
CCC1(C2CCN(Cc3cccc4ccccc34)CC2)NC(=O)N(Cc2ccc3c(c2)OCO3)C1=O (configuration not stated)	-2%	nt	nt	nt
